From article PMC7862700, “An all-to-all approach to the identification of sequence-specific readers for epigenetic DNA modifications on cytosine”

Key:
Assay in all cases: DAPPL (digital affinity profiling via proximity ligation, sequencing); 10 mM Tris-HCl pH 7.5, 50 mM NaCl, 1 mM DTT, 4% glycerol, room temperature, 30 min; GST-TFs on glutathione beads, 16-mer random dsDNA library, 0.1% formaldehyde crosslink after washing; high values mean tight binding
Settings in all cases: protein: recombinant; tags: N-terminal GST; dsDNA, one strand shown
ELK1 = biological target: T1, ELK1 (Homo sapiens, UniProt P19419 1-428)
T1 sequence: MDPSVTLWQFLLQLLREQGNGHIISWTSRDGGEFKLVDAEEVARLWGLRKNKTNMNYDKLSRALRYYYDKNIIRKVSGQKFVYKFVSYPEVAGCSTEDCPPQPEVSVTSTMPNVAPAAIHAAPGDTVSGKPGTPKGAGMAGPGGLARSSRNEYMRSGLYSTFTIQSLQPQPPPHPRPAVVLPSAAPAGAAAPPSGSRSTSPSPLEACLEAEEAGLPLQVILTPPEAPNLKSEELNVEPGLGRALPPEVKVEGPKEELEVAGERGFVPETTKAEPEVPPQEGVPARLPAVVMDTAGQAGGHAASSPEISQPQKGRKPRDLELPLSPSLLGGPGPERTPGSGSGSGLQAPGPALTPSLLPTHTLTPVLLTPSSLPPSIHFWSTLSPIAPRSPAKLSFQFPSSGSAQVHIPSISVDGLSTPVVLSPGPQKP
How it was run: (§1)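 Yeast served to express human transcription factors as GST fusions, which were then captured on glutathione beads and labelled with DNA barcodes. Pooled with a tag-only sample, they were incubated with 200 nmole of a 16-mer random double-stranded DNA library for 30 min at room temperature in Tris/NaCl/DTT/glycerol buffer, washed, crosslinked with 0.1% formaldehyde, ligated by proximity, amplified by PCR and sequenced. Dividing each hexamer's read frequency for a factor by its frequency for the tag-only sample gives the binding signal.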

GABPA = biological target: T2, GABPA (Homo sapiens, UniProt Q06546 1-454)
T2 sequence: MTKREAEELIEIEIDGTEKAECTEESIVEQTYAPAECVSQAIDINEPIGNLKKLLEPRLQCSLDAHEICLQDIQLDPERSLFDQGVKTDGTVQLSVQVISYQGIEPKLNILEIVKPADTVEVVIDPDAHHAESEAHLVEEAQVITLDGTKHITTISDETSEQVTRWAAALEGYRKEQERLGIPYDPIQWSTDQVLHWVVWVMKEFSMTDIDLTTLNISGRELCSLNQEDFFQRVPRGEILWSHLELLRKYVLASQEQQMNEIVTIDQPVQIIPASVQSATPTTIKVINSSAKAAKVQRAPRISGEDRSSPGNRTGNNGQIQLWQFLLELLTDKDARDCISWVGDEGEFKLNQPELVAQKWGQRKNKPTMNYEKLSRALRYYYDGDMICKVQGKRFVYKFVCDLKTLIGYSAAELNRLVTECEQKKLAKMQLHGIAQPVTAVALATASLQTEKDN
How it was run: as §1

ERG = biological target: T3, ERG (Homo sapiens, UniProt P11308 1-479)
T3 sequence: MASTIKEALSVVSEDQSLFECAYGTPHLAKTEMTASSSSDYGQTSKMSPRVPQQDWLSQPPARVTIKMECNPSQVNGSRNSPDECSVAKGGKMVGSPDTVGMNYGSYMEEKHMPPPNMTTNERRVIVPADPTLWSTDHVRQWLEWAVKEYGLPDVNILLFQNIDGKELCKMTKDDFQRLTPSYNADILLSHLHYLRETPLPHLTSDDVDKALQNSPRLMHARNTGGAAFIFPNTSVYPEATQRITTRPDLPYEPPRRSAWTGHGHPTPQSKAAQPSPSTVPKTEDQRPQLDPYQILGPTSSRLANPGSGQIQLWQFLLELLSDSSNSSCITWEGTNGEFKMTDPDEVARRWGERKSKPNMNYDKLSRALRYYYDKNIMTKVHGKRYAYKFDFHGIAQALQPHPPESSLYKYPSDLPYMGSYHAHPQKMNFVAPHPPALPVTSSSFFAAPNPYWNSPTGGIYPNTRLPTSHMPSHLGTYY
How it was run: as §1

ELF1 = ELF1 (Homo sapiens, UniProt P32519 1-619)
How it was run: as §1

EHF = biological target: T4, EHF (Homo sapiens, UniProt Q9NZC4 1-300)
T4 sequence: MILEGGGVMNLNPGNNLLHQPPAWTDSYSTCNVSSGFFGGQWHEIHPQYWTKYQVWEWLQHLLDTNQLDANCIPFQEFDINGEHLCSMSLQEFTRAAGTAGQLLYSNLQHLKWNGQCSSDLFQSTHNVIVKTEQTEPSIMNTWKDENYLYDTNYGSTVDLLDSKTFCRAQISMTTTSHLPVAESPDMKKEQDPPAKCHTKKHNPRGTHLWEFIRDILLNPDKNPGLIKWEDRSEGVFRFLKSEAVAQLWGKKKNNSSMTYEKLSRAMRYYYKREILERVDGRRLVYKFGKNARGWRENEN
How it was run: as §1

SPIB = SPIB (Homo sapiens, UniProt Q01892 1-262)
How it was run: as §1

ELK3 = biological target: T5, ELK3 (Homo sapiens, UniProt P41970 1-407)
T5 sequence: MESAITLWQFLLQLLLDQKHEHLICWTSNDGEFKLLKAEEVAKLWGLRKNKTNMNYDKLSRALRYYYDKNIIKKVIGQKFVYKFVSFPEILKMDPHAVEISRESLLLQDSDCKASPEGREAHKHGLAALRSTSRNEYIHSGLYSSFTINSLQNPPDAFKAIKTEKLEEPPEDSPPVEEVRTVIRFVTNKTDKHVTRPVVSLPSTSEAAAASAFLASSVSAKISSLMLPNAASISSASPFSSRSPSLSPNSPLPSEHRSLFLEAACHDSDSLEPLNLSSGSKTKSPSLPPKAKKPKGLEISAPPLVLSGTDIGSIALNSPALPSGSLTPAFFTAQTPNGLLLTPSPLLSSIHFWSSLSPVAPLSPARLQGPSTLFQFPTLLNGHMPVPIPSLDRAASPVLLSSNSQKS
How it was run: as §1

ELF4 = ELF4 (Homo sapiens, UniProt Q99607 1-663)
How it was run: as §1

ELK4 = biological target: T6, ELK4 (Homo sapiens, UniProt P28324-2 1-405)
T6 sequence: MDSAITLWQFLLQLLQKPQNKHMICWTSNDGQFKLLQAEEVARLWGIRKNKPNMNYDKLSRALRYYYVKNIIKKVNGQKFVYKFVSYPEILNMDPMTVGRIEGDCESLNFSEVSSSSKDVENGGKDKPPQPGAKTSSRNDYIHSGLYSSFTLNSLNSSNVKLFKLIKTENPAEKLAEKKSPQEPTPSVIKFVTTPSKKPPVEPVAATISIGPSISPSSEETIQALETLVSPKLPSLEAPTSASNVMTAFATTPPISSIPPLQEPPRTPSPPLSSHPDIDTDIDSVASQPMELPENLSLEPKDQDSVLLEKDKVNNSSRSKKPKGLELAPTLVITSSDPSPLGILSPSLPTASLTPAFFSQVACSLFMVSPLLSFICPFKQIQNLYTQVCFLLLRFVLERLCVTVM
How it was run: as §1

ETV2 = biological target: T7, ETV2 (Homo sapiens, UniProt O00321 1-342)
T7 sequence: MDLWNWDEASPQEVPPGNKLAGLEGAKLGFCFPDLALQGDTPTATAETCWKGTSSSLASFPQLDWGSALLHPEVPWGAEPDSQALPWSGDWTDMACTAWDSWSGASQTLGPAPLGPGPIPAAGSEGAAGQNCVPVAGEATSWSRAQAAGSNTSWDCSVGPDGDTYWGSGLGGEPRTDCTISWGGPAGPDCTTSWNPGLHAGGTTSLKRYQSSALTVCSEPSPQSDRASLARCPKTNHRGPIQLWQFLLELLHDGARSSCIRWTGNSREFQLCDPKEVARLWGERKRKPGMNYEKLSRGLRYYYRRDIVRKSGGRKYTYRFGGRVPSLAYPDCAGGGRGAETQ
How it was run: as §1

ELF3 = biological target: T8, ELF3 (Homo sapiens, UniProt P78545 1-371)
T8 sequence: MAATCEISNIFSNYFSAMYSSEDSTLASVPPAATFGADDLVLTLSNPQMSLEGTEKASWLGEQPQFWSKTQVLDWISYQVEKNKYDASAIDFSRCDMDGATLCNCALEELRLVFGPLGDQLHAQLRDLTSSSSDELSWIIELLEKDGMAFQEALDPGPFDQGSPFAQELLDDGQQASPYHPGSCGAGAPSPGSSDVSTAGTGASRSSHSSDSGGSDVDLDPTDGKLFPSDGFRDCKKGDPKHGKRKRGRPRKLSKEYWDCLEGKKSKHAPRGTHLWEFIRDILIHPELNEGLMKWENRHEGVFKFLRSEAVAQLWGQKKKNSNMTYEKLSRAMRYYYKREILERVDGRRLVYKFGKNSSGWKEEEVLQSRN
How it was run: as §1

ETV1 = ETV1 (Homo sapiens, UniProt P50549 1-477)
How it was run: as §1

ERF = biological target: T9, ERF (Homo sapiens, UniProt P50548 1-548)
T9 sequence: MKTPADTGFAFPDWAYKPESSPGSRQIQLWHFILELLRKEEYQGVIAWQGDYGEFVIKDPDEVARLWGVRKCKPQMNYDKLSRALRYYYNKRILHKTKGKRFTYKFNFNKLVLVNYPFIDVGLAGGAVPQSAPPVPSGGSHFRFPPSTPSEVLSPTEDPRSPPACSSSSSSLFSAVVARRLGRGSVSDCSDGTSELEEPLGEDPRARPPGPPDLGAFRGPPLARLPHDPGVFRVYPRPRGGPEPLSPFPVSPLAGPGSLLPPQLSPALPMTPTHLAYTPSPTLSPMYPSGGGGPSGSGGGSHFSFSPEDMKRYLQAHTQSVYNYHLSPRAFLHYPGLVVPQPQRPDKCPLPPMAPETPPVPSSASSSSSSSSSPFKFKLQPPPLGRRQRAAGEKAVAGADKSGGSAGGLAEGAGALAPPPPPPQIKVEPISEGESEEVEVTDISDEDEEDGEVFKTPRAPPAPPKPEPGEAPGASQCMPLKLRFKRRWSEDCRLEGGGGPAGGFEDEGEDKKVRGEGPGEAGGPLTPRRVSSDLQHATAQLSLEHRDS
How it was run: as §1

ETV3L = biological target: T10, ETV3L (Homo sapiens, UniProt Q6ZN32 1-361)
T10 sequence: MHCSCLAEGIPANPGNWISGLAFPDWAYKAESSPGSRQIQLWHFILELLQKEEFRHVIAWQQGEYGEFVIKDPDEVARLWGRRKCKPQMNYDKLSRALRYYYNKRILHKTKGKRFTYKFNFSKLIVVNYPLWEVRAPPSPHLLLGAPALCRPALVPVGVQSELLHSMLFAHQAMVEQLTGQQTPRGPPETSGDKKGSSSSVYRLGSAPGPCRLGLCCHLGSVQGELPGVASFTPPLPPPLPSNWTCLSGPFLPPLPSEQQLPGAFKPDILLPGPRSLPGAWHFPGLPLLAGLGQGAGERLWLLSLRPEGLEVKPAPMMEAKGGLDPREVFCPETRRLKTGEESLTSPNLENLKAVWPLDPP
How it was run: as §1

ETS2 = biological target: T11, ETS2 (Homo sapiens, UniProt P15036 1-469)
T11 sequence: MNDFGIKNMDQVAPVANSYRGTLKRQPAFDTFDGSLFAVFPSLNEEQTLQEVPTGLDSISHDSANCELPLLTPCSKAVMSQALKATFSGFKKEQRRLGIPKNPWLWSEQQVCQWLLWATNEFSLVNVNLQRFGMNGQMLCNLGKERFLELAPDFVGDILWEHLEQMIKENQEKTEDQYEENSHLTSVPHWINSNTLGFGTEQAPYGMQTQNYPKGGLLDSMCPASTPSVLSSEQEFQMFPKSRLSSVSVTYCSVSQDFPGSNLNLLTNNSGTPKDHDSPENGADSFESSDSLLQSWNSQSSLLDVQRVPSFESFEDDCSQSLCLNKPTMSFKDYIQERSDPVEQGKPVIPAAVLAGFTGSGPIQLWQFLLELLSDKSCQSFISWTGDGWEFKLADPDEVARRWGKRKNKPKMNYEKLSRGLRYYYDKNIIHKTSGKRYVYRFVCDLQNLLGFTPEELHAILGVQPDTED
How it was run: as §1

ETV7 = biological target: T12, ETV7 (Homo sapiens, UniProt Q9Y603 1-341)
T12 sequence: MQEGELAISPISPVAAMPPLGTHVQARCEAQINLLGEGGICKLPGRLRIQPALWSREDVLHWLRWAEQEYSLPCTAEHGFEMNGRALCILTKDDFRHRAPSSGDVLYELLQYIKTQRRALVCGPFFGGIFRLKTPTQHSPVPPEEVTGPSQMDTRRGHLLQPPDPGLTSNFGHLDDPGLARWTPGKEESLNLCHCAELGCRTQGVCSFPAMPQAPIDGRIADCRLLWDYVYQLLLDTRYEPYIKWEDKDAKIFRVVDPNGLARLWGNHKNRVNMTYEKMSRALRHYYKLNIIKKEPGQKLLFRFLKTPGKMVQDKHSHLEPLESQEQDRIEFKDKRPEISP
How it was run: as §1

ETV3 = biological target: T13, ETV3 (Homo sapiens, UniProt P41162-2 1-143)
T13 sequence: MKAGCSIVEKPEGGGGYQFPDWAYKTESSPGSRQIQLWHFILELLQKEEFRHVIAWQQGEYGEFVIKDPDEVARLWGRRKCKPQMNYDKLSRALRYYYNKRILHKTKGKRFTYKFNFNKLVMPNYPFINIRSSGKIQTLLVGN
How it was run: as §1

ETV6 = ETV6 (Homo sapiens, UniProt P41212 1-452)
How it was run: as §1

ELF1, sequence (P32519 whole entry): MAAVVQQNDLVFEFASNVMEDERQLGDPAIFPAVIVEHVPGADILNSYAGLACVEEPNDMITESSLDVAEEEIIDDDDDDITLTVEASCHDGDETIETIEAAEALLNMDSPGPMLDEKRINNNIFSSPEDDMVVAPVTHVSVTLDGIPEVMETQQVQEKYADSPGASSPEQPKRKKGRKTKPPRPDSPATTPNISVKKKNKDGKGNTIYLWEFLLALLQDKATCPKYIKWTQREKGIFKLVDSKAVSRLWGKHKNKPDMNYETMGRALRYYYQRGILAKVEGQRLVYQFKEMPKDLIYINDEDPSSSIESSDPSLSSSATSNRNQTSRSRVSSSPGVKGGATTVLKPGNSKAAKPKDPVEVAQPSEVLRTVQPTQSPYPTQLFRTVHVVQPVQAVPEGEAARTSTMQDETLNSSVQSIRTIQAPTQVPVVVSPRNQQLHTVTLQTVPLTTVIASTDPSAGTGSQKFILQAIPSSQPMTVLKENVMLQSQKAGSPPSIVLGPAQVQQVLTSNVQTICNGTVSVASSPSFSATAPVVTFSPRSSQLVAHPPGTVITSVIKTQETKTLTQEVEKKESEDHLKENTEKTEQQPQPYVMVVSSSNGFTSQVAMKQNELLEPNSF
ETV6, sequence (P41212 whole entry): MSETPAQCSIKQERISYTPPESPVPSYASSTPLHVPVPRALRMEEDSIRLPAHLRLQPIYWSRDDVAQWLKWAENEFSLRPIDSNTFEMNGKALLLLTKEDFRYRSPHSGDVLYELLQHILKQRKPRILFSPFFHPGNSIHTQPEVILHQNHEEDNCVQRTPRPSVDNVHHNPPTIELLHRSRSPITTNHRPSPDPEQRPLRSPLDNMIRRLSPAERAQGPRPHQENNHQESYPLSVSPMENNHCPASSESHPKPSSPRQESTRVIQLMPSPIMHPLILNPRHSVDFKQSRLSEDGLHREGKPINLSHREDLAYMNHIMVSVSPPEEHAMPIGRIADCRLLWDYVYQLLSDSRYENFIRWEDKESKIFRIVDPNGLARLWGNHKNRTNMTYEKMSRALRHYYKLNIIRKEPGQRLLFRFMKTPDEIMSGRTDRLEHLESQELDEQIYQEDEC
ETV1, sequence (P50549 whole entry): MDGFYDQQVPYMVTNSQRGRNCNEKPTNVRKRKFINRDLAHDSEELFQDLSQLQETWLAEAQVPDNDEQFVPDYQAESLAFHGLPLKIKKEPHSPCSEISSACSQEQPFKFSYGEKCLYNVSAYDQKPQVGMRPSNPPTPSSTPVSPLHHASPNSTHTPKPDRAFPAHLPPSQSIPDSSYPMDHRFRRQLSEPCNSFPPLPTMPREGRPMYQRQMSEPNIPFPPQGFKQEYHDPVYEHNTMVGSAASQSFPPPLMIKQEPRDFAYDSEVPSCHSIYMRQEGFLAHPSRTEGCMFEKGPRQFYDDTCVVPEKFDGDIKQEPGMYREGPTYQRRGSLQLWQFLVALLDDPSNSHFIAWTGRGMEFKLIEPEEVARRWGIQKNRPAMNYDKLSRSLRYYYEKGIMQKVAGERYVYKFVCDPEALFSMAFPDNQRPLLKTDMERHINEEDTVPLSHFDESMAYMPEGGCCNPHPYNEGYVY
SPIB, sequence (Q01892 whole entry): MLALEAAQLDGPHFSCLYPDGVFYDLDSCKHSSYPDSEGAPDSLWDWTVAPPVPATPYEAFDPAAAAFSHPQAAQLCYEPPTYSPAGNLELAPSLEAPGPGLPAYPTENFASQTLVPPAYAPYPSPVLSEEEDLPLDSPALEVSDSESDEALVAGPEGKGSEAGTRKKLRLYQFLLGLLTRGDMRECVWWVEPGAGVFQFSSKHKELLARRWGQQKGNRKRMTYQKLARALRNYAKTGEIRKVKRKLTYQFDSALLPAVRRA
ELF4, sequence (Q99607 whole entry): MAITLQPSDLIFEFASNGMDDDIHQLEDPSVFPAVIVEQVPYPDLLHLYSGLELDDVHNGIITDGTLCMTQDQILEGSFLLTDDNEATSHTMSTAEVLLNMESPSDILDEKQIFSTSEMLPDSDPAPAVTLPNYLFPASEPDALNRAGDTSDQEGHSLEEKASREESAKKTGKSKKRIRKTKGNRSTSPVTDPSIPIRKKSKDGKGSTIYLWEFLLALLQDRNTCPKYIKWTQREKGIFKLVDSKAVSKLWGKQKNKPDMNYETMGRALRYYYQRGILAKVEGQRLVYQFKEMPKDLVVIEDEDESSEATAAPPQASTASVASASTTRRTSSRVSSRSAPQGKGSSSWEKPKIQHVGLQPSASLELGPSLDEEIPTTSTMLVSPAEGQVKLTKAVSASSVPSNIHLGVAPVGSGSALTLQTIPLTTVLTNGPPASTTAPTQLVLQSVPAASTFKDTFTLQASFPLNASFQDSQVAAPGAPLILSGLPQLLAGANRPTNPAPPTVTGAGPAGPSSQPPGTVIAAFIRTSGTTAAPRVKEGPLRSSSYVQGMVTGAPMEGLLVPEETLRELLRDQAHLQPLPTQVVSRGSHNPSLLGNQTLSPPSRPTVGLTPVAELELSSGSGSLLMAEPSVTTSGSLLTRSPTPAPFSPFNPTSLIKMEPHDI

GGACTT
binding signal (ELK1): 1.24 fold enrichment (6-mer frequency, TF over GST control) | binding signal (GABPA): 1.16 fold enrichment (6-mer frequency, TF over GST control) | binding signal (ERG): 1.17 fold enrichment (6-mer frequency, TF over GST control) | binding signal (ELF1): 1.16 fold enrichment (6-mer frequency, TF over GST control) | binding signal (EHF): 1.11 fold enrichment (6-mer frequency, TF over GST control) | binding signal (SPIB): 1.11 fold enrichment (6-mer frequency, TF over GST control) | binding signal (ELK3): 1.11 fold enrichment (6-mer frequency, TF over GST control) | binding signal (ELF4): 1.09 fold enrichment (6-mer frequency, TF over GST control) | binding signal (ELK4): 1.08 fold enrichment (6-mer frequency, TF over GST control) | binding signal (ETV2): 1.19 fold enrichment (6-mer frequency, TF over GST control) | binding signal (ELF3): 1.06 fold enrichment (6-mer frequency, TF over GST control) | binding signal (ETV1): 1.22 fold enrichment (6-mer frequency, TF over GST control) | binding signal (ERF): 1.01 fold enrichment (6-mer frequency, TF over GST control) | binding signal (ETV3L): 1.1 fold enrichment (6-mer frequency, TF over GST control) | binding signal (ETS2): 1.13 fold enrichment (6-mer frequency, TF over GST control) | binding signal (ETV7): 1.13 fold enrichment (6-mer frequency, TF over GST control) | binding signal (ETV3): 1.27 fold enrichment (6-mer frequency, TF over GST control) | binding signal (ETV6): 1.13 fold enrichment (6-mer frequency, TF over GST control)
